Bioassay records: PubChem BioAssay, National Center for Advancing Translational Sciences (NCATS)
Rows were chosen to be rich in hits. Some 2.1% of all compounds tested hit in one or more screens of this group.
aSyn yeast inh: rescues yeast growth from alpha-synuclein toxicity. Yeast expressing alpha-synuclein, growth rescue, BacTiter-Glo, 24 h. Potency, µM (top dose mostly 46.1 µM), for inactives: at the highest dose growth rescue (activation), most hits filed as activators. 370,000 compounds, 0.14% hits. AID 652106; also: % of control where 0% means no effect; nearly all actives have a fitted effect of over 65% in size
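Readout is rescue of growth in alpha-synuclein-expressing yeast, so inhibitors of toxicity appear as activators. Growth after 24 hr at 30 deg C in galactose medium is quantified by luminescence.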
FUS yeast rescue: suppressors of FUS proteinopathy in yeast; S. cerevisiae FUS-expressing, growth rescue, OD600, 24 h; Potency, µM (highest dose often 76.6 µM), hits mostly activators; 390,000 compounds, 0.24% hits; AID 1347120;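 also: plate controls were DMSO vehicle for no effect and reference control for full effect; nearly all actives have a fitted effect of over 55% in size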
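Yeast expressing FUS under galactose induction, OD 0.005 in 2% galactose medium; compounds in a dilution series, 24 h at 30C. Growth rescue by absorbance at 600 nm; CP55940 positive control, DMSO negative.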
Abeta yeast res: restores growth of yeast expressing A-beta42 peptide | yeast expressing A-beta42, growth rescue, OD600, 48 h; response scale: 0% DMSO, 100% iron-clioquinol control | Potency, µM (doses to about 46.1 µM), hits mostly activators | 410,000 compounds, 0.063% hits; also: nearly all actives have a fitted effect of over 55% in size
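Yeast A-beta toxicity model in growth medium with pinned compounds, 48 h at 30 C; growth read as absorbance at 600 nm. Normalized to FeCl3/clioquinol equimolar mix (positive) and DMSO (negative).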
TDP-43 yeast inh: TDP-43 toxicity inhibition in yeast; TDP-43 expressing yeast growth rescue, BacTiter-Glo, 24 h; AID 652104; Potency, µM (series often up to 46.1 µM), for inactives: at the highest dose growth rescue (activation), most hits filed as activators; 410,000 compounds, 1.8% hits; also: % of control where 0% means no effect; nearly all actives have a fitted effect of over 50% in size
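Growth rescue of TDP-43-toxic yeast measured as ATP luminescence (BacTiter-Glo). Cells grown to mid-log in raffinose, induced in galactose at OD600=0.02, exposed to compound 24 hr at 30 deg C.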
Starred values were filed as active, the others as inactive; i = inactive; ? = inconclusive; nt = not tested or not shown; [ ] = another dose, or the depositor's remark. Calls follow the shape of the dose curve; as a rule, active = well fitted curve in the direction sought with a large enough effect; inconclusive = small, poorly fitted or top-dose-only effect, or another doubt; inactive = no such curve, though single readings can be large; an effect the other way counts as inactive or inconclusive. Potency is read from the fitted curve at half-maximal effect.

SMILES	aSyn yeast inh	FUS yeast rescue	Abeta yeast res	TDP-43 yeast inh
Fc1ccc(-c2csc(-c3ccncc3)n2)cc1	3%	i	i	13µM*
Cc1ccc(C2CCC3(CCC(=O)N3CCO)CC2)cc1 (stereo unspecified)	nt	i	nt	nt
CCOC(=O)Cn1c(=O)n(Cc2ccco2)c(=O)c2ccc(C(=O)NC3CCCC3)cc21	0.56µM*	i	i	12%
CN(C)S(=O)(=O)c1cccc(C(=O)N/N=C\c2ccccc2)c1	nt	i	nt	nt
O=C(CSc1nc(-c2ccccc2)nc2c1Cc1ccccc1O2)N1CCCCC1	nt	i	i	21%
O=C(NCc1ccccc1Br)c1ccc2c(c1)OCCO2	7%	i	i	11µM*
COc1ccc(C(=S)N2CCN(C)CC2)cc1Br	2%	i	i	5%
Nc1cccc(C(=O)Nc2ccccc2Cl)c1	-1%	i	i	20%
COc1ccc(C(=O)NCC(c2ccc3c(c2)OCO3)N2CCOCC2)cc1OC (stereo unspecified)	nt	i	i	23%
CCOc1ccc(NC(=O)CC2C(=O)N(c3cccc(C)c3)C(=O)N2CCC2=CCCCC2)cc1 (stereo unspecified)	nt	35µM*	i	-24%
O=Cc1cccc(OCc2cccc3ccccc23)c1	-1%	i	i	14µM*
CCOC(=O)C1=NN(C(=O)c2ccccc2)C(O)(c2ccc(C)cc2)C1 (stereo unspecified)	11%	i	i	-22%
COc1cccc(N2CCN(C(=O)CN3CCSc4ccccc43)CC2)c1	3%	i	?	14µM*
COc1ccc([C@@H]2CC=C(C(=O)O)[C@H](c3ccc(F)cc3)N2S(=O)(=O)c2ccc(Cl)cc2)cc1	-23%	?	i	14µM*
O=C1N/C(=N\N=C\c2ccccn2)SC1Cc1cccc(SC(F)F)c1 (stereo unspecified)	5µM*	nt	?	29%
O=C1c2cccnc2-c2ncccc21	-12%	i	i	2%
COc1ccc(F)cc1-c1cc(C(C)=O)c2n(c1=O)CCC2	nt	i	nt	nt
COc1ccc(NC(=O)N(C)C[C@H]2Oc3ccc(NC(=O)Nc4ccc(C(F)(F)F)cc4)cc3C(=O)N([C@H](C)CO)C[C@@H]2C)cc1	-1%	35µM*	i	25%
CC1(C)N=C(SCC(=O)Nc2ccc(Cl)cc2Cl)C(c2ccccc2)=N1	-13%	i	i	23%
Cc1ccc2[nH]cc(C(c3ccccc3)c3cccs3)c2c1 (stereo unspecified)	nt	i	i	8.9µM*
CN(C(=O)CCc1ccccc1F)C1CCCN(Cc2ccccc2F)C1 (stereo unspecified)	9%	i	i	20µM*
C=C1C(=O)[C@]23C[C@H]1CCC2[C@]1(C)C(=O)CC[C@@](C)(C(=O)O)C1C[C@@H]3O (stereo partly specified)	16µM*	i	i	13µM*
CC1(c2ccc(F)cc2)OC(=O)c2c1ccc1ccccc21 (stereo unspecified)	-12%	i	i	13µM*
CCCCCCSc1nsc(NC(=O)CC(C)C)n1	2%	i	i	-14%[0.397 µM]
N#Cc1ccccc1NC(=O)COC(=O)c1cccs1	-7%	i	i	10µM*
SMILES	aSyn yeast inh	FUS yeast rescue	Abeta yeast res	TDP-43 yeast inh
CCOc1cc(S(=O)(=O)NC2CCCC2)ccc1Cl	0%	i	i	20µM*
Cc1ccc(NC(=O)OC2CC3CC2[C@H]2CCCCN2C3)cc1 (stereo partly specified)	nt	i	nt	nt
CCCOc1ccc(CNC(=O)CCCN2C(=O)CSc3c2c(C)nn3-c2ccccc2)cc1	nt	?	i	18µM*
COC(=O)c1cc(C(=O)c2ccc(Cl)cc2Cl)cn1C	-5%	i	i	11µM*
O=C(Nc1ccc(Cl)cc1)C1Cc2c(-c3ccccc3)ccnc2O1 (stereo unspecified)	?	i	i	35µM*
COc1ccc(NC(=O)c2cccc(Oc3ccccc3)c2)cn1	10%	i	i	11µM*
O=C(Nc1ccc(Cl)c(C(F)(F)F)c1)C1Cc2c(-c3ccccc3)ccnc2O1 (stereo unspecified)	?	i	i	32µM*
O=C1C=C(c2cccc(CO)c2)C[C@@H](c2ccc(Cl)cc2)C1	11%	i	i	18µM*
CCC(=C(c1ccc(OC)cc1)c1ccc(OC)cc1)c1cn(CC(O)CN(CCO)CCO)c2ccccc12 (stereo unspecified)	-14%	28µM*	i	5%
C=CCN1C(=O)[C@@H](CC(=O)NCc2ccccc2)[C@]2(C(=O)OCC)CCCCC/C=C/12	nt	i	nt	nt
N/C(Cc1ccc(Cl)cc1Cl)=N\OC(=O)Cc1ccc(Cl)cc1	-61%	i	i	1.3µM*
CC(=O)c1ccc(-c2c(CCO)sc3ccccc23)cc1	14%	i	i	13µM*
Nc1ccc(CNC(=O)OCC2c3ccccc3-c3ccccc32)cc1	8%	?	i	14µM*
